Holding throughout (test): DAPPL (digital affinity profiling via proximity ligation, sequencing); 10 mM Tris-HCl pH 7.5, 50 mM NaCl, 1 mM DTT, 4% glycerol, room temperature, 30 min; GST-TFs on glutathione beads, 16-mer random dsDNA library, 0.1% formaldehyde crosslink after washing; high values mean tight binding
For one assay, the target named is T1, FEV (Homo sapiens, UniProt Q99581 1-238).
T1 sequence: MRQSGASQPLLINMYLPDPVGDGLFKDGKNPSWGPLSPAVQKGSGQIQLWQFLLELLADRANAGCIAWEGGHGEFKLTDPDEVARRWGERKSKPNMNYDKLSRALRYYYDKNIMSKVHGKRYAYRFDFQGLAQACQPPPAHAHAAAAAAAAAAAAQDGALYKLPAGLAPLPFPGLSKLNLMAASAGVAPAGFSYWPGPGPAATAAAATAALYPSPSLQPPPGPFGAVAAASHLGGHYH
Particulars: protein: recombinant; tags: N-terminal GST; dsDNA, one strand shown. The essentials:
(§1)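 Human transcription factors carrying a GST fusion were produced in yeast, bound to glutathione beads, tagged with DNA barcodes and pooled together with a tag-only sample. Each pool was held with 200 nmole of a random double-stranded 16-mer DNA library in Tris/NaCl/DTT/glycerol buffer for 30 min at room temperature, then washed, crosslinked in 0.1% formaldehyde, proximity-ligated with BsaI/T4 ligase (1 h, 37 °C), PCR-amplified and sequenced on an Illumina NextSeq500. Binding signal is the read frequency of each hexamer for a given factor divided by its frequency in the tag-only sample.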

The target of the next assay is ETV5 (Homo sapiens, UniProt P41161 1-510). Particulars: protein: recombinant; tags: N-terminal GST; dsDNA, one strand shown. The essentials: as §1
The next assay concerns the target HSF1 (Homo sapiens, UniProt Q00613 1-529). To be noted: protein: recombinant; tags: N-terminal GST; chain copies: 3; dsDNA, one strand shown. The essentials: as §1
The target in a further assay is T2, SPIC (Homo sapiens, UniProt Q8N5J4 1-248).
T2 sequence: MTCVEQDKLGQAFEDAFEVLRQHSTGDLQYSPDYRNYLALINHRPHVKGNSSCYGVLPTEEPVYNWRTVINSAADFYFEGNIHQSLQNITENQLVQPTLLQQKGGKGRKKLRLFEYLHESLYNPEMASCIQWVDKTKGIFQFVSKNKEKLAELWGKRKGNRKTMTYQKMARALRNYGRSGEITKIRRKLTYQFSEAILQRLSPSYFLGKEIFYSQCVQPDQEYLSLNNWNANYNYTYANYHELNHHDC
Particulars: protein: recombinant; tags: N-terminal GST; dsDNA, one strand shown. The gist of the method:
as §1

For another assay, the target named is ELF4 (Homo sapiens, UniProt Q99607 1-663). Particulars: protein: recombinant; tags: N-terminal GST; dsDNA, one strand shown. The gist of the method: as §1
For another assay, the target named is T3, ELK4 (Homo sapiens, UniProt P28324-2 1-405).
T3 sequence: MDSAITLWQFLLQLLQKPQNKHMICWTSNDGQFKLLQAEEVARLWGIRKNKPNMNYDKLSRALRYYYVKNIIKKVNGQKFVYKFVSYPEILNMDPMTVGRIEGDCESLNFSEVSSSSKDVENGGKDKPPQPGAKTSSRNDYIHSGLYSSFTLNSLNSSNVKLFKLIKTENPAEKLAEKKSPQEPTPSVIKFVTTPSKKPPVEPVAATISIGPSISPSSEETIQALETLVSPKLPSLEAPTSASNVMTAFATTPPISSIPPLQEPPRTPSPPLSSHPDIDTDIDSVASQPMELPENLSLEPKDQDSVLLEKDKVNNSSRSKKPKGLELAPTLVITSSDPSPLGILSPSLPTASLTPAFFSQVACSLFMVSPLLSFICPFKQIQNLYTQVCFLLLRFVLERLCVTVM
To be noted: protein: recombinant; tags: N-terminal GST; dsDNA, one strand shown. The gist of the method:
as §1

The target in another assay is T4, ETV2 (Homo sapiens, UniProt O00321 1-342).
T4 sequence: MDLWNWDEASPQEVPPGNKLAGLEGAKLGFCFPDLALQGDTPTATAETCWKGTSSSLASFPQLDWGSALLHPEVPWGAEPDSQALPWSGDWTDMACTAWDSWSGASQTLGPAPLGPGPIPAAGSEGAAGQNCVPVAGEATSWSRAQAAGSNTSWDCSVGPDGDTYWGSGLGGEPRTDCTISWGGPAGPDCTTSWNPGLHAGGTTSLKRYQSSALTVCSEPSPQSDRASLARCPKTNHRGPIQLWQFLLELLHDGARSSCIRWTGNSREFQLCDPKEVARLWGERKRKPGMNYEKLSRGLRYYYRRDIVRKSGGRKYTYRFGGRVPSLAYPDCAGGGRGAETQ
To be noted: protein: recombinant; tags: N-terminal GST; dsDNA, one strand shown. The essentials:
as §1

The target of the next assay is T5, ELF3 (Homo sapiens, UniProt P78545 1-371).
T5 sequence: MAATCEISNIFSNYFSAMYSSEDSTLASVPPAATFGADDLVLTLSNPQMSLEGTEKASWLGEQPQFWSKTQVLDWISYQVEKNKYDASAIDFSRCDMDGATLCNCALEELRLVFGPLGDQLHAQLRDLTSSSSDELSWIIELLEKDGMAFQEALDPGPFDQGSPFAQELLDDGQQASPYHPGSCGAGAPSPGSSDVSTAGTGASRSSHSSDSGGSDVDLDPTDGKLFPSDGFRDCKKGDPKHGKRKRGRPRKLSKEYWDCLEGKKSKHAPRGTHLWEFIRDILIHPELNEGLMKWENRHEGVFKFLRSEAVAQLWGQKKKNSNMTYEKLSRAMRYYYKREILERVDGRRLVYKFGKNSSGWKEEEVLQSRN
To be noted: protein: recombinant; tags: N-terminal GST; dsDNA, one strand shown. The essentials:
as §1

The target of a further assay is CRX (Homo sapiens, UniProt O43186 1-299). Particulars: protein: recombinant; tags: N-terminal GST; dsDNA, one strand shown. The essentials:
as §1

In another assay the target is ETV1 (Homo sapiens, UniProt P50549 1-477). Particulars: protein: recombinant; tags: N-terminal GST; dsDNA, one strand shown. The essentials: as §1
The target in a further assay is T6, ERF (Homo sapiens, UniProt P50548 1-548).
T6 sequence: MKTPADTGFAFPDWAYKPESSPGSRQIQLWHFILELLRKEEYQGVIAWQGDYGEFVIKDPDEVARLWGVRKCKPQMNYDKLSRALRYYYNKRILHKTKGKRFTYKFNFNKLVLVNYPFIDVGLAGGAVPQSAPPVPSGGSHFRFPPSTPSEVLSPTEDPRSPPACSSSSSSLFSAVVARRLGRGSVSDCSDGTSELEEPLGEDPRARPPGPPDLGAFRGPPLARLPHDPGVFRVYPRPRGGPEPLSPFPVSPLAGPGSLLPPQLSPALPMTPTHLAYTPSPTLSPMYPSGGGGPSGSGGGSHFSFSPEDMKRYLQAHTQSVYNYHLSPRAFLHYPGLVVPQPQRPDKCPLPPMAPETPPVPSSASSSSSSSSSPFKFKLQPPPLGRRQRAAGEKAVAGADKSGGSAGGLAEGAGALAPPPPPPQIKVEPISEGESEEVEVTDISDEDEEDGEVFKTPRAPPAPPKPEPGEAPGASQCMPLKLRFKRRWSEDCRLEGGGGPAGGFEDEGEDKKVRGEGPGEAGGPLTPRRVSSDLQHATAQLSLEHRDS
Particulars: protein: recombinant; tags: N-terminal GST; dsDNA, one strand shown. The gist of the method:
as §1

Another assay has as its target T7, ETV3L (Homo sapiens, UniProt Q6ZN32 1-361).
T7 sequence: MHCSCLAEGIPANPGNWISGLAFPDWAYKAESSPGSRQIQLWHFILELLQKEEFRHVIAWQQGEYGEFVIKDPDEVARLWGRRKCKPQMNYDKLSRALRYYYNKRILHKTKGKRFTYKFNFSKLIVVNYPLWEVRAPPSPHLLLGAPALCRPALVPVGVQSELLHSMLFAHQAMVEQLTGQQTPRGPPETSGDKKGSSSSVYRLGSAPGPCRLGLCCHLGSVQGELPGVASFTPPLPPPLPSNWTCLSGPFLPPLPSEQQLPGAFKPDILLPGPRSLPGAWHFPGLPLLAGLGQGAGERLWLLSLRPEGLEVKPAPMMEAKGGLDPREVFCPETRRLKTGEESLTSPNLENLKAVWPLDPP
Particulars: protein: recombinant; tags: N-terminal GST; dsDNA, one strand shown. The gist of the method:
as §1

A further assay addresses T8, ETS2 (Homo sapiens, UniProt P15036 1-469).
T8 sequence: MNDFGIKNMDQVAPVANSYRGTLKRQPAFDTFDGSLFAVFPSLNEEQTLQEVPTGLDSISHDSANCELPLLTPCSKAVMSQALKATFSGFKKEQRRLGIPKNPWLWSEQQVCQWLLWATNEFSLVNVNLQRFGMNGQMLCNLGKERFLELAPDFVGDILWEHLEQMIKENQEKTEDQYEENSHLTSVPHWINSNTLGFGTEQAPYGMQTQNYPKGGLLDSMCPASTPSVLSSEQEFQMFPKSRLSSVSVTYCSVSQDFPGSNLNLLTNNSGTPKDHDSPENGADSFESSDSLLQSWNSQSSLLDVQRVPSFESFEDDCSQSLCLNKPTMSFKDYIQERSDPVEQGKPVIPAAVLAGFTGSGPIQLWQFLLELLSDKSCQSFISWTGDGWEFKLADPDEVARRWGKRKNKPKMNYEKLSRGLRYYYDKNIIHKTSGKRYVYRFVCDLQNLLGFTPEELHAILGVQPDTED
Particulars: protein: recombinant; tags: N-terminal GST; dsDNA, one strand shown. The essentials:
as §1

Another assay deals with T9, SPDEF (Homo sapiens, UniProt O95238 1-335).
T9 sequence: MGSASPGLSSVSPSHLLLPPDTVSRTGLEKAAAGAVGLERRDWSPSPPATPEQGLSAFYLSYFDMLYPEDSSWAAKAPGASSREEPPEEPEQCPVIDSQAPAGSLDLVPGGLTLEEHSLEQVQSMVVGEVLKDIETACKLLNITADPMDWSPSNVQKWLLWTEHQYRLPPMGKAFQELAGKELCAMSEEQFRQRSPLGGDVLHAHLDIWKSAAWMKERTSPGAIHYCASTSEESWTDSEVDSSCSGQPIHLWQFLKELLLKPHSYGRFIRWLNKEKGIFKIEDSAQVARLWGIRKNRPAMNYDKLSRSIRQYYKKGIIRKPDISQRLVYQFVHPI
Particulars: protein: recombinant; tags: N-terminal GST; dsDNA, one strand shown. The essentials:
as §1

A further assay has as its target T10, ETV7 (Homo sapiens, UniProt Q9Y603 1-341).
T10 sequence: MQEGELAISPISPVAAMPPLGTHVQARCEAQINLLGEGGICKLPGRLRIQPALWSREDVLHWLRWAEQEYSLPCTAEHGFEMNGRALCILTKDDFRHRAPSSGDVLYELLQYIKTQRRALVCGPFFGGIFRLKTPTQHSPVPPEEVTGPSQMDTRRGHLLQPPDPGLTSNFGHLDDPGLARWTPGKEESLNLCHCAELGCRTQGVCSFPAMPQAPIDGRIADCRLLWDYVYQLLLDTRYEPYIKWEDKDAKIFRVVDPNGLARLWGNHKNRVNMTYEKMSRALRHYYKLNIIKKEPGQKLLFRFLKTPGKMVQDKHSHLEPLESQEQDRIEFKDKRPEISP
Particulars: protein: recombinant; tags: N-terminal GST; dsDNA, one strand shown. The essentials:
as §1

A further assay deals with T11, ELF5 (Homo sapiens, UniProt Q9UKW6-2 1-255).
T11 sequence: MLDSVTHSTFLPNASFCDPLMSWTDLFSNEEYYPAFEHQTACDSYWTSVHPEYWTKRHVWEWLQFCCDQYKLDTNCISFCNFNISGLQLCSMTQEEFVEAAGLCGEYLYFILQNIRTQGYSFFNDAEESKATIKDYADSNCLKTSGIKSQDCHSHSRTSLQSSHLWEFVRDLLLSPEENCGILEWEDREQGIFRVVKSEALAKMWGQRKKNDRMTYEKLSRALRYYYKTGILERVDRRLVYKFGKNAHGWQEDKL
To be noted: protein: recombinant; tags: N-terminal GST; dsDNA, one strand shown. The essentials: as §1

The next assay addresses T12, ETV3 (Homo sapiens, UniProt P41162-2 1-143).
T12 sequence: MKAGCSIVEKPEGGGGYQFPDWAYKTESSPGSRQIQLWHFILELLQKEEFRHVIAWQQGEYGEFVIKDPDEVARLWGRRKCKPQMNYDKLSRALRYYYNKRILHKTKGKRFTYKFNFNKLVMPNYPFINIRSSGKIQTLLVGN
To be noted: protein: recombinant; tags: N-terminal GST; dsDNA, one strand shown. The essentials: as §1

The next assay addresses ETV6 (Homo sapiens, UniProt P41212 1-452). To be noted: protein: recombinant; tags: N-terminal GST; dsDNA, one strand shown. The essentials: as §1

ETV6, sequence (P41212 whole entry): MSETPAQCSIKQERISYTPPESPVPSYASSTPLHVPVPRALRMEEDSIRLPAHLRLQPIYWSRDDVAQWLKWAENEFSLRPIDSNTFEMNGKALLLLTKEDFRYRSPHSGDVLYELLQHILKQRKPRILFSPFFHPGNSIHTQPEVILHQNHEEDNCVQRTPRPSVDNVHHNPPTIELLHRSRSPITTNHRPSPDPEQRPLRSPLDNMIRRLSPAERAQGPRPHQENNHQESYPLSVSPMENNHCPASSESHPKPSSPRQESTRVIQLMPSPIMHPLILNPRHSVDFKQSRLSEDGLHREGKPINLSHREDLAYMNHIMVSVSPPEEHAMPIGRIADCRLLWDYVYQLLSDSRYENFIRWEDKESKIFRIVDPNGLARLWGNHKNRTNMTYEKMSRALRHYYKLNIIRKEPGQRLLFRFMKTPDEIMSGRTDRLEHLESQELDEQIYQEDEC
CRX, sequence (O43186 whole entry): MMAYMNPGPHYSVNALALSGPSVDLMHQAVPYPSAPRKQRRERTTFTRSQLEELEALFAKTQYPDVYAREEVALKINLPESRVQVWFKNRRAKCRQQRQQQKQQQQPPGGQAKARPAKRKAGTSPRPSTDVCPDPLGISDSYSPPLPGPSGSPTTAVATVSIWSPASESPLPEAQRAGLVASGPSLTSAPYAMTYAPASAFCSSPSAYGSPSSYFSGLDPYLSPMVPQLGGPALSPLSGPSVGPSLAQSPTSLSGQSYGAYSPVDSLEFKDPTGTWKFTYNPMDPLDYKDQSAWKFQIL
ETV1, sequence (P50549 whole entry): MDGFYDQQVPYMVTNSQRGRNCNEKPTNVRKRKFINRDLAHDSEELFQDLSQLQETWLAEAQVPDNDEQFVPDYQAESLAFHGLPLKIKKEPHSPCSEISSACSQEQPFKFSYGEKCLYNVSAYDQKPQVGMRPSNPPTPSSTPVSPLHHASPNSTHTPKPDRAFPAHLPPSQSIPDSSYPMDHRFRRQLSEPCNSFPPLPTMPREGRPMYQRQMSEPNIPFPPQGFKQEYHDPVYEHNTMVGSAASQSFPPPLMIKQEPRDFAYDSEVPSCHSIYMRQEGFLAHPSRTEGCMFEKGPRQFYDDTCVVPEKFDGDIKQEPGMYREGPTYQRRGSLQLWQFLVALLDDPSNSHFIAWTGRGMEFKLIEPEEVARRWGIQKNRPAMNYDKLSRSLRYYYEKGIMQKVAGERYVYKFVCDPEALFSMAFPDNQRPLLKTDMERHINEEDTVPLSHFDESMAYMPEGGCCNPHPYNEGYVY
ELF4, sequence (Q99607 whole entry): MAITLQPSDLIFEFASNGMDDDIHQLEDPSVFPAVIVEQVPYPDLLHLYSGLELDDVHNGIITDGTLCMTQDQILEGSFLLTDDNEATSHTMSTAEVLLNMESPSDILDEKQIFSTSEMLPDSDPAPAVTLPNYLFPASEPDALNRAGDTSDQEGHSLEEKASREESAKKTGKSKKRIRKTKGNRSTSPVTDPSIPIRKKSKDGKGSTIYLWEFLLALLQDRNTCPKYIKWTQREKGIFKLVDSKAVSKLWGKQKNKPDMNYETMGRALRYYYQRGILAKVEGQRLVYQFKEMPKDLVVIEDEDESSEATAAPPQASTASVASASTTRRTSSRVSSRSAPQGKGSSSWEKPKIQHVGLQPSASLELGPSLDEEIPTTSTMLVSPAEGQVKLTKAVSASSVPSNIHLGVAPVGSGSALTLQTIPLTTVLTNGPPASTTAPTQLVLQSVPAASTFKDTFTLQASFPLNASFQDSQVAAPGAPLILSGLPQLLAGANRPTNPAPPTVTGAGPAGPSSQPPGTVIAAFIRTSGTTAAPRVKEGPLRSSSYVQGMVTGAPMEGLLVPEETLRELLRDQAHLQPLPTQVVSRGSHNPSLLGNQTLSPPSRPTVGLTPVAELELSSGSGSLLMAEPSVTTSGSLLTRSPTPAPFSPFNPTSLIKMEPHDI
HSF1, sequence (Q00613 whole entry): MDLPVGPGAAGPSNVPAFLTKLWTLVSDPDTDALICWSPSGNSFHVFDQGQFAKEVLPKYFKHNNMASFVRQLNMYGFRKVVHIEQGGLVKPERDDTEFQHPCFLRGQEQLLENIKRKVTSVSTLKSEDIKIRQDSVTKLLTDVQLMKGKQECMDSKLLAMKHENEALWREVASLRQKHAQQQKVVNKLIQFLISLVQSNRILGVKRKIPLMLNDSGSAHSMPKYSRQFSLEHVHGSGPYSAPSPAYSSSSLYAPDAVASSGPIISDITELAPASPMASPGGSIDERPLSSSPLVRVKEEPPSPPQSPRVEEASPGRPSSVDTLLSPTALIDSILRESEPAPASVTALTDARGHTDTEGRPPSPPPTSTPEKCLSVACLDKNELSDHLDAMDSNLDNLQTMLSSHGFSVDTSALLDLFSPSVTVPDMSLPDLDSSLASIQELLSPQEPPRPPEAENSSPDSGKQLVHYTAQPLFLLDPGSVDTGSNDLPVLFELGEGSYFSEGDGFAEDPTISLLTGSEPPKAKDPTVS
ETV5, sequence (P41161 whole entry): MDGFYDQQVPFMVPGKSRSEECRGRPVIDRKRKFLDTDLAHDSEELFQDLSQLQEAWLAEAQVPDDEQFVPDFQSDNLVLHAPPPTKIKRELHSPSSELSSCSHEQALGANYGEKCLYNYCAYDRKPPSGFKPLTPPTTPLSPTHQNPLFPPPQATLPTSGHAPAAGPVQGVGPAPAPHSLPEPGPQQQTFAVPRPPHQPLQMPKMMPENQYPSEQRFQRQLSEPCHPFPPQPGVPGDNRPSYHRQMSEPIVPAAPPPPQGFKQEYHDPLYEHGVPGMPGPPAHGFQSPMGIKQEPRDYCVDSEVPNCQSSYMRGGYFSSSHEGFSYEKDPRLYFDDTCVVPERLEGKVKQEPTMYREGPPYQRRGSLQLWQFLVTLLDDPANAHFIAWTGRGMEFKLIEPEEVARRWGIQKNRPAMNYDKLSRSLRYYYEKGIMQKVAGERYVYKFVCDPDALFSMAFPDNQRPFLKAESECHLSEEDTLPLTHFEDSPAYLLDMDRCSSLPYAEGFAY

For the sequence ATATAG, the binding signal in the assay with FEV was 1.1 fold enrichment (6-mer frequency, TF over GST control); with ETV5, 1.24 fold enrichment (6-mer frequency, TF over GST control); with HSF1, 1.19 fold enrichment (6-mer frequency, TF over GST control); with SPIC it was 1.2 fold enrichment (6-mer frequency, TF over GST control); in the assay with ELF4, 1.09 fold enrichment (6-mer frequency, TF over GST control); in the assay with ELK4 it was 1.19 fold enrichment (6-mer frequency, TF over GST control). The binding signal was 1.07 fold enrichment (6-mer frequency, TF over GST control) with ETV2; 1.28 fold enrichment (6-mer frequency, TF over GST control) with ELF3; 1.26 fold enrichment (6-mer frequency, TF over GST control) with CRX; 1.17 fold enrichment (6-mer frequency, TF over GST control) in the assay with ETV1; 1.12 fold enrichment (6-mer frequency, TF over GST control) with ERF; 1.11 fold enrichment (6-mer frequency, TF over GST control) with ETV3L. Further, the binding signal with ETS2 was 1.11 fold enrichment (6-mer frequency, TF over GST control); with SPDEF, 1.14 fold enrichment (6-mer frequency, TF over GST control); with ETV7, 1.24 fold enrichment (6-mer frequency, TF over GST control); in the assay with ELF5, 1.13 fold enrichment (6-mer frequency, TF over GST control); with ETV3, 1.19 fold enrichment (6-mer frequency, TF over GST control); in the assay with ETV6 it was 1.17 fold enrichment (6-mer frequency, TF over GST control).

Values taken from publication PMC7862700, “An all-to-all approach to the identification of sequence-specific readers for epigenetic DNA modifications on cytosine”.
